72 compounds from PubChem BioAssay AID652126 (The Scripps Research Institute Molecular Screening Center, 2013) can be followed below.

Among all 370,000 compounds or so, about 3,700 (1%) were called active. The list comes from a sample in which actives are over-represented; it also holds similar structures and randomly drawn compounds. A number with no mark means an inactive call.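 The calls were made as follows: active = activation above the mean over all tested compounds plus 3 SD (cut at about 0.9% in these data); inactive = the rest.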

The test system of the test is Nuclear hormone receptor DAF-12 (Strongyloides stercoralis). Nature of the test: ssDAF-12 driven luciferase reporter activation – cell-based, luminescence, HEK293, GRIP1 co-expression, lit1-tk-luc, primary screen (AID 652126).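 Also: 0% = DMSO-only wells and 100% = 3 µM delta7-dafachronic acid wells.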 The note with it: HEK293 ssDAF-12/GRIP1 lit1-tk-luc reporter, at 6.8 µM, active compounds read high, % of 3 µM dafachronic acid response. A general note: In a reporter assay the amount or activity of a reporter protein is the signal.
As to `COC(=O)C1CCN(C(=O)COC(=O)c2cc(S(=O)(=O)N3CCOCC3)ccc2C)CC1`, the activation is -1.23%.

With `CC(NC(=O)c1ccccc1C(=O)O)c1ccc(-n2ccnc2)cc1` (configuration not stated), the activation was 0.93% (active). The value for `CCCn1cc(SCC(N)=O)c2ccccc21` was -0.92%. The value for `C=CCn1c(SCC(=O)Nc2ccc(NC(C)=O)cc2)nc2sc(C)c(C)c2c1=O` was -1.09%; that for `Cc1cc(NS(=O)(=O)c2ccc(NC(=O)CSc3nnc(-c4ccc(C(C)(C)C)cc4)n3Cc3ccco3)cc2)nc(C)n1` was -1.29%.

As to `Cc1ccc(-n2cc3ccc([N+](=O)[O-])cc3n2)cc1`, the activation is 1.77% (active). To `Nc1nonc1C(=O)NCCc1ccccc1` belongs -1.42%; to `O=C(NCc1cccs1)C1CCCN(S(=O)(=O)c2ccc([N+](=O)[O-])cc2)C1` (configuration not stated), -1.79%. To `FC(F)(F)c1ccccc1Cc1c(-c2ccccc2)nc2c3ccccc3ccn12` belongs -0.19%; to `Fc1ccc2nc(COCc3nc4ccc(F)cc4[nH]3)[nH]c2c1`, -1.23%; to `Cc1cc(=O)[nH]c(SCC(=O)Nc2ccc(F)cc2F)n1`, -1.31%. As for `CCC[C@H]1C(=O)CC[C@@]23CCCN2C(=O)CCC[C@@H]13`, the activation was -0.75%.

`COc1ccc(C(=O)OCCN2CCN(C3CN(Cc4cn(Cc5ccccc5F)nn4)S(=O)(=O)C3)CC2)cc1OC` (configuration not stated): the activation is -1.83%.

Regarding `Cc1nc2ccc(NC(=O)C3CCCCC3)cc2s1`, the activation was -1.51%. The value for `CCOC(=O)C1CCN(C(=O)C(C)(C)NC(=O)Nc2ccc(F)c(F)c2)CC1` was -1.1%; that for `CCC1([N+](=O)[O-])COC(c2ccc(C(C)C)cc2)OC1` (configuration not stated) was -0.23%.

On to `Fc1ccc2nc(Nc3nc4c(s3)CCCC4)sc2c1`, for which the activation is 1.92% (active). To `CCOC(=O)N1CCN(C(=O)C[C@H]2C[C@@]3(C(=O)OC)C(=C[C@H](C(C)(C)C)O[C@@H]3C)N(Cc3ccc(Cl)cc3Cl)C2=O)CC1` belongs -1.86%; to `O=S1(=O)c2c(cccc2N2CCSCC2)Oc2ccccc2CN1Cc1cn(Cc2ccc(F)cc2)nn1`, -1.43%; to `CC(=O)Nc1nc2ncccn2c1-c1ccc(C(F)(F)F)cc1`, -0.67%. The value for `COc1ccc(S(=O)(=O)/N=C2\C=C(NS(=O)(=O)c3ccccc3)C(=O)c3ccccc32)cc1` was 1.6% (active); that for `CN(C)c1ccc(NC(=O)NC2CCCCN(Cc3ccc(Cl)cc3)C2=O)cc1` (configuration not stated) was -1.57%.

With `CCCCNC(=O)C[C@H]1C(=O)N(Cc2ccc(OC)cc2)C2=CCCC[C@@]21C(=O)OCC`, the activation is -0.84%.

On to `O=C(NCCc1c[nH]c2ccccc12)OCc1cn(-c2c(F)cccc2F)nn1`, for which the activation was -1.14%. The value for `CCOc1ccc(N2CC(C(=O)N/N=C/c3sccc3C)CC2=O)cc1` (configuration not stated) was -1.57%. The value for `COc1ccccc1OCc1nc2ccccc2s1` was 2.57% (active). To `Cc1ccccc1C(=O)Nc1ccccc1Sc1ccccc1` belongs -1.24%. Consider `CCOC(=O)c1cc2n(c1N)-c1ccccc1C2=O`, for which the activation is 1.03% (active). The value for `COC(=O)C1CN(CCc2ccccc2)CCS(=O)(=O)N1Cc1cccc(Cl)c1` (configuration not stated) was -0.43%; that for `O=C(O)C1C2C=CC(O2)C1C(=O)Nc1ccccn1` (configuration not stated) was -1.12%; that for `C=CCn1c(SCC(N)=O)nnc1-c1ccccc1OC` was -0.81%. To `COc1ccccc1NC(=O)c1ccc(C)s1` belongs 1.3% (active). To `CCCCn1c(SCC(=O)NCC2CCCO2)nc2ccc(N3CCOCC3)cc2c1=O` (configuration not stated) belongs -1.75%; to `O=C(N1CCOCC1)N1CC[C@H]2[C@H](CCCN2Cc2ccc(F)cc2)C1`, -1.48%; to `CCOc1ccc(-n2c(SCC(=O)Nc3cc(C)c(NC(=O)c4ccccc4)cc3OC)nnc2-c2cccc(Cl)c2)cc1`, -1.5%. Turning to `N#Cc1c(NC(=O)C2CCCO2)sc2c1CCCCC2` (configuration not stated), the activation was 2.81% (active). To `Cc1cccc(S(=O)(=O)N2CN(CC3CCCO3)c3nc4ccccc4nc32)c1` (configuration not stated) belongs -0.43%; to `Cc1ccc(/C=C/C(=O)O)cc1S(=O)(=O)N1CCC(Cc2ccccc2)CC1`, -1.4%. Turning to `CCc1ccccc1NC(=O)CSc1nnc(-c2cccs2)o1`, the activation is -1.52%. The value for `CCOC(=O)C1=C(C)NC2=C(C(=O)CC(C)(C)C2)C1c1ccc2c(c1)OCO2` (configuration not stated) was -1.32%. The value for `O=C(NC1CCCCN(Cc2cccc(C(F)(F)F)c2)C1=O)c1ccccc1I` (configuration not stated) was -1.74%; that for `Cc1cnc(NC(=O)c2ccc(Cl)nc2)s1` was 1.34% (active); that for `Cc1nnsc1C(=O)Nc1cccc(Cl)c1C` was -1.69%. The value for `C[C@@H]1ON(C)[C@H]2C[C@H]3c4[nH]c5cccc(-c6ccc7c(c6)OCO7)c5c4CCN3C[C@@H]12` was -0.56%; that for `COc1ccc(C(=O)CSc2nnc(-c3cnccn3)n2-c2ccc(C)cc2)cc1` was -1.18%.

`Cc1cc(C(F)(F)F)c(C#N)c(SCC(=O)NC2CC2)n1`: the activation is -1.36%. The value for `COc1ccc(NC(=O)c2ccc(OC)cc2)cc1` was 0.92% (active). The value for `COc1ccnc(C(=O)N2CCC(Oc3cccnc3)CC2)c1` was -1.55%; that for `COCCCNC(=O)C[C@H]1C[C@@]2(C(=O)OC)C(=C[C@H](C(C)(C)C)O[C@@H]2C)N(Cc2ccc(Cl)cc2Cl)C1=O` was -0.31%; that for `COC(=O)C1CN(CC(C)C)CCS(=O)(=O)N1Cc1ccc(F)cc1` (configuration not stated) was -1.13%. To `O=C(NC1CCCCN(Cc2ccc(Cl)cc2)C1=O)c1ccc(Br)cc1` (configuration not stated) belongs -1.36%; to `COc1ccccc1C(=O)NCCC(=O)NC1=NCCS1`, -0.76%.

For `Cc1cc(=O)[nH]c(SCC(=O)Nc2ccc(Cl)cc2C)n1`, the activation was -1.2%. `Cc1ccc(/C=C2\CCn3c2nc2cc(C(=O)O)ccc2c3=O)c(C)c1`: the activation is -1.16%. The value for `N#CCC[C@H]1CC[C@]2(CCCN(Cc3ccc(Cl)cc3)C2)O1` was -1.32%; that for `CCC(c1ccc(NC(=O)OC(C)(C)C)cc1)c1cc(OC)cc(OC)c1` (configuration not stated) was -1.95%. Consider `CN(CC#CCC(c1ccccc1)c1ccccc1)C(C)(C)C`, for which the activation was 1.07% (active). In the case of `COC(=O)C[C@H]1CC[C@H]2[C@H](COc3ccc(NC(=O)C4CC4)cc3C(=O)N2C)O1`, the activation was -1.49%. `Cc1ccc(C2=NN(C)c3nc4ccccc4n3C2)cc1`: the activation is 1.2% (active). The value for `CC12CCC(C(=O)N3CCN(c4ncccn4)CC3)(c3nc4ccccc4nc31)C2(C)C` (configuration not stated) was -1.52%; that for `O=S(=O)(c1ccc(OCC(O)CN2CCN(c3ccccc3Cl)CC2)cc1)N1CCOCC1` (configuration not stated) was -1.31%. The value for `O=S1(=O)CC(N2CCN(CCO)CC2)CN1Cc1cn(Cc2ccc(Cl)cc2)nn1` (configuration not stated) was -0.54%; that for `COC(=O)c1sccc1NC(=O)CCC1CCCC1` was -0.73%. Consider `O=C(NC(=S)Nc1cccc2c(O)cccc12)c1cccc(Br)c1`, for which the activation was -1.15%. The value for `O=C(Nc1ccc(Cl)cc1)Nc1ccc(Oc2cccnc2)nc1` was -1.82%; that for `CCCC[C@H](C(=O)N(CC)c1ccccc1)[C@@H](O)c1ccc2ccccc2c1` was -1.15%. To `Cc1ccc(NC(=O)Nc2cccc(C(F)(F)F)c2)nc1` belongs 4.62% (active); to `Cc1ccc(C)c(NC(=O)CCS(=O)(=O)c2ccccc2)c1`, -0.72%; to `O=C(NC1CCC1)c1ccc(C#Cc2cccc(F)c2)c[n+]1[O-]`, -1.07%. The value for `Cn1c(=O)c(Sc2ccc(Cl)cc2)c(O)c2ccccc21` was 0.04%; that for `COC(=O)C(C)Oc1ccc2c(-c3cccc([N+](=O)[O-])c3)cc(=O)oc2c1` (configuration not stated) was -1.35%; that for `CN(C)c1cc(N)c2ccccc2n1` (tested in a mixture with another compound) was -0.25%.
